The panel holds about 83,000 compounds, 20% with a hit somewhere; the sample as a whole holds those more often.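 Step 1: grow cells in 96-well plates. Step 2: add test compound at a single concentration. Step 3: incubate 48 h. Step 4: record percent growth.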 A number with no mark means an inactive call. Active and inactive are the calls of the source. How the source made its calls: active means growth percent below 10; inactive means the rest.
Legend:
Assay in all cases: NCI-60 one-dose screen, 48 h (100 = growth as untreated, 0 = no growth, -100 = all killed)
Details in all cases: 10 µM unless noted
NCI/ADR-RES ovarian = system: NCI/ADR-RES ovarian
T-47D breast = system: T-47D breast
BT-549 breast = system: BT-549 breast
MDA-MB-435 melanoma = system: MDA-MB-435 melanoma
SW-620 colon = system: SW-620 colon
MCF7 breast = system: MCF7 breast
HCT-116 colon = system: HCT-116 colon
HCC-2998 colon = system: HCC-2998 colon
KM12 colon = system: KM12 colon

Structure (SMILES)	growth (NCI/ADR-RES ovarian)	growth (T-47D breast)	growth (BT-549 breast)	growth (MDA-MB-435 melanoma)	growth (SW-620 colon)	growth (MCF7 breast)	growth (HCT-116 colon)	growth (HCC-2998 colon)	growth (KM12 colon)
COc1ccc(/C=C\c2cc(OC)c(OC)c(OC)c2)cc1OCC(=O)Nc1nc2ccc(C(F)(F)F)cc2s1	-11.8% (active)	37.7%	43.1%	-34.9% (active)	28.3%	15.1%	13.8%	64.7%	17.9%
CC(=O)O[C@H](C[C@H](C(C)C)N(C)C(=O)[C@@H](NC(=O)[C@H]1CCCCN1C)C(C)C)c1nc(C(=O)N[C@@H](Cc2ccccc2)C[C@H](C)C(=O)O)c(C(C)C)s1	0.688% (active)	44%	-23.3% (active)	-42% (active)	27.3%	15.1%	3.68% (active)	-2.79% (active)	4.51% (active)
Cc1c(O)c(CN(CCCl)CCCl)cc(CN(CCCl)CCCl)c1O	103%	79.3%	99.1%	96.8%	67.9%	67.5%	84%	90.6%	103%
CC(C)(N)Cc1ccccc1	111%	107%	101%	107%	105%	99.4%	101%	110%	105%
CCCOC(=O)N[C@H]1CCc2c(Br)c(OC)c(OC)c(OC)c2-c2ccc(SC)c(=O)cc21	10.4%	51.5%	2.53% (active)	-49.4% (active)	15.3%	10%	-12.6% (active)	16.2%	-15.7% (active)
COC(C(=O)[C@@H](O)[C@@H](C)O)[C@@H]1Cc2cc3cc(O[C@H]4C[C@@H](O[C@H]5C[C@@H](O)[C@H](O)C(C)O5)[C@H](O)C(C)O4)c(C)c(O)c3c(O)c2C(=O)[C@H]1O[C@H]1C[C@@H](O[C@H]2C[C@@H](O[C@H]3C[C@@H](O)[C@@H](O)C(C)O3)[C@@H](O)C(C)O2)[C@H](O)C(C)O1 (stereo partly drawn)	85.5%	-1.75% (active)	-27.2% (active)	-37.2% (active)	22.2%	0.0061% (active)	2.29% (active)	-5.17% (active)	4.05% (active)
O=C(CC1(O)C(=O)Nc2ccc(Br)cc21)c1ccc(C(=O)NCC2CCC3(CC2)OOC2(CCCCC2)OO3)cc1 (stereo not drawn)	64.6%	14.7%	63.6%	36.1%	-12.5% (active)	32.5%	38.9%	99.7%	31.6%
CCCC(=O)O[C@@H]1C[C@H]2C[C@@H](O[C@@H]3O[C@@H](C)[C@@H](O)[C@@H](O)[C@H]3OC)C[C@@H](C[C@@H](C)/C=C/C=C\C[C@@H]3O[C@@H](C[C@@H]3C)[C@@H](O)C[C@H]3C[C@@]1(O)C(=O)O3)O2	67.6%	17.4%	46.9%	59.1%	87.4%	25.7%	56.3%	59.4%	65.3%
CN1CCC(O)(c2ccc(F)cc2)C(C(=O)c2ccc(F)cc2)C1 (stereo not drawn)	103%	94.7%	96%	110%	99%	85.3%	101%	101%	105%
COC(=O)[C@H](C[C@H](Cc1ccccc1)NC(=O)c1csc([C@@H](C[C@H](C(C)C)N(C)C(=O)[C@@H](NC(=O)[C@H]2CCCCN2C)C(C)C)OC(C)=O)n1)NC(=O)OCc1ccccc1	8.51% [8.5 µM] (active)	74.1% [8.5 µM]	-34.2% [8.5 µM] (active)	-33% [8.5 µM] (active)	25.4% [8.5 µM]	29.4% [8.5 µM]	-4.29% [8.5 µM] (active)	20.4% [8.5 µM]	3.13% [8.5 µM] (active)
COC(=O)N[C@H]1CCc2c(Br)c(OC)c(OC)c(OC)c2-c2ccc(SC)c(=O)cc21	7.33% (active)	50.5%	17.1%	-55.7% (active)	17.5%	12.8%	3.67% (active)	17.2%	-4.65% (active)
CN(C)C(=O)Oc1ccccc1	98.2%	105%	118%	112%	93.8%	104%	104%	102%	110%
Cc1ccc(C(Cc2ccccc2)NCCO)cc1 (stereo not drawn)	100%	67.7%	69.3%	99.1%	104%	93.4%	90%	99.9%	90%
O=[N+]([O-])/C=C\c1ccc(Cl)c(Cl)c1	101%	38.3%	4.99% (active)	-26.3% (active)	-6.79% (active)	-32.4% (active)	-52.8% (active)	64.1%	43.6%
CC(=O)OC1CCC2(C)C(CCC3C2CC(=O)C2(C)C3CC(Sc3ccc(N(CCCl)CCCl)cc3)C2C(C)=O)C1 (stereo not drawn)	74.7%	66.7%	80.8%	105%	68.4%	74.2%	72%	87.2%	32.6%
COc1ccc([As]=[As]c2ccc(OC)c(NCS(=O)(=O)O)c2)cc1NCS(=O)(=O)O (stereo not drawn)	73.7%	-41.9% (active)	-12.1% (active)	48.8%	-1.05% (active)	-67.5% (active)	-60.2% (active)	57.5%	72.9%
C[C@@]12CC=C3c4nc(Nc5cccc(O)c5)sc4CC[C@]3(C)[C@H]1CC[C@]1(C)C(=O)CC[C@@H]21	78.9%	-8.55% (active)	17.4%	42.6%	-4.13% (active)	-25.9% (active)	-23.7% (active)	81.5%	34.7%
Nc1c(F)cc(-c2nc3cc(F)ccc3[se]2)cc1F	94.6%	5.78% (active)	78.9%	106%	95.2%	2.27% (active)	37.1%	-44.5% (active)	42.5%
CC(=O)[O][Hg][O]C(C)=O	108%	52.9%	103%	85.7%	85.6%	55.9%	95.7%	120%	87.5%
COc1ccc(O)c(CNC(=O)CN2CCCC2=O)c1	97.8%	99.4%	98.7%	101%	101%	102%	98.8%	98.6%	101%
O=C1NC(=O)C(=Cc2ccc(OCCCCC3CCCCC3)c(Cl)c2)C(=O)N1	107%	91.6%	95.1%	102%	98%	88.8%	91.3%	102%	104%
NC(CCl)CCl	105%	-100% (active)	107%	89.2%	102%	96.5%	107%	101%	99.5%
O=NN1CCCc2cccc(O)c21	32.5%	77.2%	54.2%	52.1%	44.1%	27.2%	21.7%	55.7%	68.4%
c1ccc(Nc2nc(-c3ccccc3)c[se]2)cc1	97.3%	6.3% (active)	87.4%	104%	98.8%	61%	86.3%	86.5%	71.8%
CC[C@H](C)[C@@H]([C@@H](CC(=O)N1CCC[C@H]1[C@H](OC)[C@@H](C)C(=O)N[C@H](C)[C@@H](O)c1ccccc1)OC)N(C)C(=O)[C@@H](NC(=O)[C@@H](NC)C(C)C)C(C)C	-2.45% (active)	87.3%	6.48% (active)	2.42% (active)	32.8%	15.3%	7.3% (active)	9.29% (active)	15.3%
Cc1cc(-c2nc3cc(F)ccc3[se]2)cc(F)c1N	98.7%	14.2%	84.4%	101%	90.7%	2.88% (active)	71.2%	35.5%	61.2%
CCCCCCCCCCCCCCCCCCOc1ccccc1COP(=O)(O)OOCC[N+](C)(C)C	88.5%	16.8%	25.5%	7.62% (active)	6.94% (active)	16.2%	1.15% (active)	-8.6% (active)	0.411% (active)

— PubChem BioAssay (NCI)
